# From PubChem BioAssay AID720575 (National Center for Advancing Translational Sciences (NCATS), 2013)
# The list shows a part of the results. Entries that show only a call come without a potency. Results filed as inconclusive are left out. Active and inactive are the calls of the source. Calls follow the shape of the dose curve; as a rule, active = well fitted inhibition curve with a large enough effect; inconclusive = small, poorly fitted or top-dose-only effect; inactive = no such curve, though single readings can be large or run the other way.
# Assay: qHTS Assay for Inhibitors of Hepatitis C Virus (HCV): Confirmation Assay for Cherry-picked Compounds
# Details: Potency: inhibition
# Source text: Hepatitis C virus (HCV) infects about 200 million people in the world. Many infected people progress to chronic liver disease including cirrhosis with a risk of developing liver cancer. To date, there is no effective vaccine for hepatitis C. Current therapy based on interferon is only effective in about half of the patients and is associated with significant adverse effects. The fraction of people with HCV who can complete a successful treatment is estimated to be no more than 10 percent. Recent development of direct-acting antivirals against HCV, such as protease and polymerase inhibitors, is promising but still requires combination with peginterferon and ribavirin for maximal efficacy. In addition, these agents are associated with high rate of resistance and many have significant side effects. Due to the lack of a culture system for infectious HCV, the search for new HCV drugs has been greatly hampered. […] High-throughput screening (HTS) with an infectious HCV system would cover the complete spectrum of potentially druggable targets in all stages of HCV lifecycle, and would have more biological relevance than other cell-based assays. […]
# Cells were plated in a 1536-wel tissue culture grade plates at a final concentration of 1,000 cells/well (3 uL volume). […] The luciferase activity was read for 15 sec using the PerkinElmenr ViewLux plate reader.
# Also: nearly all actives have a fitted effect of over 80% in size.
row,SMILES,Potency
1,CC1=CC(=Cc2sc3ccccc3[n+]2C)C=C(C)O1,4.99 µM (active)
2,CC[N+]1(C)CCCC(OC(=O)C(O)(c2ccccc2)c2ccccc2)C1 (configuration not stated),inactive
